Over roughly 35,000 sequences, “fluorescence intensity (a.u.)” has its median near 10,000; the highest 2% begin near 52,000. Only a selection was taken, and the highest values are over-represented in it overall.

Binding signal data for 44 sequences are collected here from publication PMC7819943, “Rice protein-binding microarrays: a tool to detect cis-acting elements near promoter regions in rice”.

This test concerns the target T1, OsWOX13 (Oryza sativa, UniProt Q5QMM3 1-267).
T1 sequence: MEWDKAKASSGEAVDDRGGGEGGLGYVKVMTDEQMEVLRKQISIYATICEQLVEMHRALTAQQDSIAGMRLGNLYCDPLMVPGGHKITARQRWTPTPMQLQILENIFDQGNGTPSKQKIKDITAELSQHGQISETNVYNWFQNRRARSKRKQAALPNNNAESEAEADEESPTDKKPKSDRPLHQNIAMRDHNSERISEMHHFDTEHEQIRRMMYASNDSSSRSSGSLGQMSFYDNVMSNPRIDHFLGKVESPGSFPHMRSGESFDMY
Nature of the test: protein-binding microarray (RPBM); PBS, 2% BSA, 51.3 ng/ul salmon testes DNA, 50 uM zinc acetate, 200 nM TF, 25 C, 1 h; high values mean tight binding. The settings on record: protein: recombinant; tags: N-terminal polyhistidine and DsRed monomer fusion (pET32a); label: CyDye5-dUTP incorporated in the synthesized complementary strand; 3' TTTTT single-stranded linker to array surface; dsDNA, one strand shown. In a few lines: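 Binding signal is defined as the fluorescence intensity of each feature in arbitrary units, read on an Axon 4000B scanner. Transcription factors with N-terminal polyhistidine and DsRed fusions came from E. coli BL21-CodonPlus and were purified on Ni–NTA. They were incubated at 200 nM for 1 h at 25 °C on a custom Agilent array that had been made double-stranded with Cy5-dUTP, with 50 µM zinc acetate present, and the array was washed.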
For the sequence “AGACTAATTGAAGCTAGGATATATGATGCAAGGAGAGAGGCGGAGTCACCTAGTGCAG”, the binding signal was 29500 fluorescence intensity (a.u.).
In the case of “ACCTTAAATTTGTAGTTGATTTTAGGGTTTTCTCATTGAACGGAGTCACCTAGTGCAG” it was 27700 fluorescence intensity (a.u.).
In the case of “ATAATAGATTTGGTCAAAATTTATCGAAAACCGATCGAAACGGAGTCACCTAGTGCAG” it was 13200 fluorescence intensity (a.u.).
For the sequence “AAATTAAATAACATGTGATTATGGCATACTGTAAGTAGTACGGAGTCACCTAGTGCAG”, the binding signal was 12000 fluorescence intensity (a.u.).
For “ACCAAATTAATTTATTAAACATAAAATTGAATATATTTTGCGGAGTCACCTAGTGCAG”, the binding signal was 46500 fluorescence intensity (a.u.).
“ATAAATGGGCTATTAGATTGACTATAAATGATTTGGAGCCCGGAGTCACCTAGTGCAG”: the binding signal is 57100 fluorescence intensity (a.u.).
In the case of “ATGGACTATTAAATTGACTATAAATGATTTGGAGCTAGTACGGAGTCACCTAGTGCAG”, the binding signal is 22200 fluorescence intensity (a.u.).
In the case of “TATGAATTGGCTATTAAATTGACTATAAATGATTTAGAGCCGGAGTCACCTAGTGCAG” it was 37200 fluorescence intensity (a.u.); in that of “GAGACCATATCATTGATAGATACATGCATGCATCCTACTACGGAGTCACCTAGTGCAG”, 7660 fluorescence intensity (a.u.); in that of “AAGACTAAAGGCTCAATTGATTGGACGGGAGATATGAAAACGGAGTCACCTAGTGCAG”, 9490 fluorescence intensity (a.u.).
Then “ATATGATATTTGTCCATCTTAATTGCTTATAAGCTGTATACGGAGTCACCTAGTGCAG”, with 5090 fluorescence intensity (a.u.).
Then “TATGATTTGTCTACGTTACAAACATAAACCTTTTCTTCTCCGGAGTCACCTAGTGCAG”, with 11400 fluorescence intensity (a.u.).
As for “GGAGTGCAAATTAGTCCGGATTTTACTGAATATTGATAACCGGAGTCACCTAGTGCAG”, the binding signal was 3300 fluorescence intensity (a.u.).
As for “TTGTTGATAACCGATAATTTGGTAAATTATTGATTTTATTCGGAGTCACCTAGTGCAG”, the binding signal was 19900 fluorescence intensity (a.u.).
Turning to “ATTTATGTAATTATCATTTATTTTATTGTAAATTTATTTACGGAGTCACCTAGTGCAG”, the binding signal was 16300 fluorescence intensity (a.u.).
Regarding “GTAATTGACAACTGACAACCGACAGTTATTGACTCATTCCCGGAGTCACCTAGTGCAG”, the binding signal was 54900 fluorescence intensity (a.u.).
Then “GTCCGTAATTGATCATATTTATCATTTAAATTACTCAGTGCGGAGTCACCTAGTGCAG”, with 61900 fluorescence intensity (a.u.).
Take “ATTTTGGTTTCTGTTATTGACAAAACAACTCACTCATTCCCGGAGTCACCTAGTGCAG”: the binding signal was 3480 fluorescence intensity (a.u.).
As to “ACCGTAACCTGATTGATAATTTACTGATTTACTCATTGTTCGGAGTCACCTAGTGCAG”, the binding signal was 64700 fluorescence intensity (a.u.).
In the case of “TAGATTGATTGTTACTCCGTACATAACCTTGTCTTCTTCGCGGAGTCACCTAGTGCAG” it was 55400 fluorescence intensity (a.u.); in that of “GGCCAGTAATTAACCATATTTATCATTTAAACTACTCAGTCGGAGTCACCTAGTGCAG”, 9040 fluorescence intensity (a.u.); in that of “ATTGCTGATTGTCTGTTCTTTTACTTGACATAACCTGAATCGGAGTCACCTAGTGCAG”, 30100 fluorescence intensity (a.u.).
As to “TAATAAATTTGACTAGTTATTCAACTTTGACATAAAATCCCGGAGTCACCTAGTGCAG”, the binding signal was 11500 fluorescence intensity (a.u.).
Then “GCTGGTTTGATTAGATCTTCATCCCACGTGGCATTGACGTCGGAGTCACCTAGTGCAG”, with 17200 fluorescence intensity (a.u.); and “TCTTGTAATTATTCTATGTTTAATACTCTAAATTAGCATCCGGAGTCACCTAGTGCAG”, with 20000 fluorescence intensity (a.u.); and “TGGTGATAATGTCATTCTGTTATTACAGAGGTCAACGTGTCGGAGTCACCTAGTGCAG”, with 3410 fluorescence intensity (a.u.).
In the case of “CTCCACTAATCCTACCAATTAACGAGTCGTACTCAATAATCGGAGTCACCTAGTGCAG”, the binding signal is 7550 fluorescence intensity (a.u.).
As for “CAGCTGTTCTAATGATTTGAGATATATCAAACTTGTCAAACGGAGTCACCTAGTGCAG”, the binding signal is 3250 fluorescence intensity (a.u.).
With “TAAGTTAATAGATATTTAACGTTTATAATAAGATTTGTTTCGGAGTCACCTAGTGCAG”, the binding signal is 9590 fluorescence intensity (a.u.).
“AGCGCAACTAATTAAACTAGGCTTATCAGGCGACAGCGGCCGGAGTCACCTAGTGCAG”: the binding signal was 4920 fluorescence intensity (a.u.).
In the case of “GGCAATCAATCAACCAATCACCAGCTTACAATTCGGCCACCGGAGTCACCTAGTGCAG” it was 59300 fluorescence intensity (a.u.); in that of “CACCCAATCACAATCCAACCCACGCCATTGCAACCAAATTCGGAGTCACCTAGTGCAG”, 4130 fluorescence intensity (a.u.); in that of “TCAAACAAACCAATCAATCAATCAATCAGGGGATTCTTACCGGAGTCACCTAGTGCAG”, 42300 fluorescence intensity (a.u.).
“GTGTAATTTTGTTAGGAAATTTGGGTTTGAATCAGTGGAACGGAGTCACCTAGTGCAG”: the binding signal was 12500 fluorescence intensity (a.u.).
In the case of “TCCTGATTTCGCCGCCACTTGTAGCATCTGCCCGTGGGGTCGGAGTCACCTAGTGCAG” it was 5510 fluorescence intensity (a.u.).
With “GCTAATCATAGACTAATTAGACTCAAAAGATTAGTCTCGCCGGAGTCACCTAGTGCAG”, the binding signal is 52800 fluorescence intensity (a.u.).
Then “TCAAAGTGATTGGTGACACTCTACACAACACACAGTTGAACGGAGTCACCTAGTGCAG”, with 28400 fluorescence intensity (a.u.); and “ATACATTGATTAATCAGCCAGCCAGCCAGCCAGCCACTGACGGAGTCACCTAGTGCAG”, with 28700 fluorescence intensity (a.u.); and “CTAATTGATTAGTAAACTATTTATATAGGACTGTTGTTTTCGGAGTCACCTAGTGCAG”, with 58300 fluorescence intensity (a.u.).
For the sequence “GCCTAATTAATCCGTCATTAGCAAATGTTTATTGTAGCACCGGAGTCACCTAGTGCAG”, the binding signal is 38200 fluorescence intensity (a.u.).
Regarding “TACTAATCATAGACTAATTAGGCTCAAAAGATTCGTCTCACGGAGTCACCTAGTGCAG”, the binding signal was 31300 fluorescence intensity (a.u.).
With “GATTAATTAGACTTAATAAATTTGTCTCACGGTTTACGGACGGAGTCACCTAGTGCAG”, the binding signal was 40500 fluorescence intensity (a.u.).
In the case of “GCTAATCATAGACTAATTAGGCTTAAAAGATTTGTCTCGCCGGAGTCACCTAGTGCAG” it was 37200 fluorescence intensity (a.u.); in that of “ACTAATTAGACTTAAAAGATTTGTCTCATGATTTACTCCCCGGAGTCACCTAGTGCAG”, 56300 fluorescence intensity (a.u.).
